Laboratory results from PubChem BioAssay (NCATS).
Results filed as inconclusive are left out. The source made the active and inactive calls. Calls follow the shape of the dose curve; as a rule, active = well fitted curve in the direction sought with a large enough effect; inconclusive = small, poorly fitted or top-dose-only effect, or another doubt; inactive = no such curve, though single readings can be large; an effect the other way counts as inactive or inconclusive.

What was measured:
MCC-13 = assay: qHTS assay to identify novel small-molecules to repurpose for Merkel cell carcinoma treatment (AID 1296009); conditions: MCC and control cell lines, CellTiter-Glo viability, 72 h; series mostly up to 46 µM; also: nearly all actives have a fitted effect of over 60% in size
Procedure, shortened: (§1)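 Luminescence from CellTiter-Glo, read 10 min after addition at room temperature, reported viability following a 72 hr, 37 degree celsius treatment with NPC or MIPE compounds in titration; values normalized to plate controls.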

MCC-26 = assay: as above; conditions: MCC and control cell lines, CellTiter-Glo viability, 72 h; series mostly up to 46 µM
Procedure, shortened: as §1

MKL-1 = assay: as above; conditions: MCC and control cell lines, CellTiter-Glo viability, 72 h; series mostly up to 46 µM
Procedure, shortened: as §1

MKL-2 = assay: as above; conditions: MCC and control cell lines, CellTiter-Glo viability, 72 h; series mostly up to 46 µM
Procedure, shortened: as §1

UISO = assay: as above; conditions: MCC and control cell lines, CellTiter-Glo viability, 72 h; series mostly up to 46 µM
Procedure, shortened: as §1

WaGa = assay: as above; conditions: MCC and control cell lines, CellTiter-Glo viability, 72 h; series mostly up to 46 µM
Procedure, shortened: as §1

C33A = assay: Primary qHTS to identify gynecologic anti-cancer compounds using libraries of approved drugs and bioactive compounds (AID 1345084); conditions: Gynecologic cancer cell panel viability, ATPlite luminescence, 48 h; series mostly up to 57.5 µM; also: nearly all actives have a fitted effect of over 55% in size
Procedure, shortened: (§2)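 Cytotoxicity screen measuring ATP content by luciferase luminescence. Each compound is applied at five concentrations for 48 h at 37 C with 5% CO2.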

CASKI = assay: as above; conditions: Gynecologic cancer cell panel viability, ATPlite luminescence, 48 h; series mostly up to 57.5 µM
Procedure, shortened: as §2

Es-2 = assay: as above; conditions: Gynecologic cancer cell panel viability, ATPlite luminescence, 48 h; series mostly up to 57.5 µM
Procedure, shortened: as §2

HeLa = assay: as above; conditions: Gynecologic cancer cell panel viability, ATPlite luminescence, 48 h; series mostly up to 57.5 µM
Procedure, shortened: as §2

Hek293T = assay: as above; conditions: Gynecologic cancer cell panel viability, ATPlite luminescence, 48 h, control line for the selectivity index; series mostly up to 57.5 µM
Procedure, shortened: as §2

JEG-3 = assay: as above; conditions: Gynecologic cancer cell panel viability, ATPlite luminescence, 48 h; series mostly up to 57.5 µM
Procedure, shortened: as §2

OV90 = assay: as above; conditions: Gynecologic cancer cell panel viability, ATPlite luminescence, 48 h; series mostly up to 57.5 µM
Procedure, shortened: as §2

PA-1 = assay: as above; conditions: Gynecologic cancer cell panel viability, ATPlite luminescence, 48 h; series mostly up to 57.5 µM
Procedure, shortened: as §2

SKOV3 = assay: as above; conditions: Gynecologic cancer cell panel viability, ATPlite luminescence, 48 h; series mostly up to 57.5 µM
Procedure, shortened: as §2

Tov-21-G = assay: as above; conditions: Gynecologic cancer cell panel viability, ATPlite luminescence, 48 h; series mostly up to 57.5 µM
Procedure, shortened: as §2

Tov112D = assay: as above; conditions: Gynecologic cancer cell panel viability, ATPlite luminescence, 48 h; series mostly up to 57.5 µM
Procedure, shortened: as §2

[1] = Drug repurposing screens with cells derived from glioblastoma tumor samples (AID 1345199); conditions: GBM patient neurospheres viability, ATP luminescence, 48 h; also: nearly all actives have a fitted effect of over 40% in size; also: potency is read from the fitted curve at half-maximal effect
Procedure, shortened: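 Primary testing used CD133+ neurospheres from four GBM patients, seven concentrations, 48 h exposure and ATP-based viability; confirmation added three slower-growing patient lines.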

CAOV3 = assay: Primary qHTS to identify gynecologic anti-cancer compounds using libraries of approved drugs and bioactive compounds (AID 1345084); conditions: Gynecologic cancer cell panel viability, ATPlite luminescence, 48 h; series mostly up to 57.5 µM; also: nearly all actives have a fitted effect of over 55% in size
Procedure, shortened: as §2

[2] = at 21.2 µM (top of the series), tumour line B
[3] = at 45.9 µM (top of the series), tumour line B
[4] = at 45.9 µM (top of the series), tumour line D
[5] = at 46 µM (top of the series), tumour line A
% is scaled to controls: 0 for no effect and ±100 for the full control effect.

C[N+]1(C)[C@@H]2CC[C@H]1CC(OC(=O)C(CO)c1ccccc1)C2 (stereo partly drawn)
inactive: Potency (MCC-13) | Potency (MCC-26) | Potency (MKL-1) | Potency (MKL-2) | Potency (UISO) | Potency (WaGa) | Potency (C33A) | Potency (CASKI) | Potency (Es-2) | Potency (HeLa) | Potency (Hek293T) | Potency (JEG-3) | Potency (OV90) | Potency (PA-1) | Potency (SKOV3) | Potency (Tov-21-G) | Potency (Tov112D) | activity, negative = cell killing [1, 2] -14.5% | activity, negative = cell killing ([1]; at 21.2 µM (top of the series), tumour line D) -3.94% | activity, negative = cell killing ([1]; at 21.3 µM (top of the series), tumour line A) -14.4% | activity, negative = cell killing [1, 3] -1.41% | activity, negative = cell killing [1, 4] -16.2% | activity, negative = cell killing ([1]; at 46.1 µM (top of the series), tumour line C) -12.5%

CNC(=O)NC(O)C(Cl)(Cl)Cl (stereo not drawn)
inactive: Potency (MCC-13) | Potency (MCC-26) | Potency (MKL-1) | Potency (MKL-2) | Potency (UISO) | Potency (WaGa) | Potency (C33A) | Potency (CASKI) | Potency (Es-2) | Potency (HeLa) | Potency (JEG-3) | Potency (OV90) | Potency (PA-1) | Potency (SKOV3) | Potency (Tov-21-G) | Potency (Tov112D) | activity, negative = cell killing [1, 3] -2.48% | activity, negative = cell killing [1, 4] 7% | activity, negative = cell killing [1, 5] -5.01%

CC[C@H]1C[C@H]2[C@@H]3CCC4=CC(=O)CC[C@@H]4[C@H]3CC[C@]2(C)[C@H]1O
active: Potency ([1]; tumour line A) 10 µM
inactive: Potency (MCC-13) | Potency (MCC-26) | Potency (MKL-1) | Potency (UISO) | Potency (WaGa) | Potency (CASKI) | Potency (Es-2) | Potency (JEG-3) | Potency (OV90) | Potency (Tov-21-G) | Potency (Tov112D)

CCCC(C)C1(CC)C(=O)N=C(S)NC1=O (stereo not drawn)
inactive: Potency (MCC-13) | Potency (MCC-26) | Potency (MKL-1) | Potency (MKL-2) | Potency (UISO) | Potency (WaGa) | Potency (C33A) | Potency (CASKI) | Potency (Es-2) | Potency (HeLa) | Potency (Hek293T) | Potency (JEG-3) | Potency (PA-1) | Potency (Tov-21-G) | Potency (Tov112D) | activity, negative = cell killing [1, 3] -11.2% | activity, negative = cell killing [1, 4] -14.3% | activity, negative = cell killing [1, 5] -28.3%

Nc1ccc(Cl)cc1C(=O)c1ccccc1F
inactive: Potency (MCC-13) | Potency (MCC-26) | Potency (MKL-1) | Potency (MKL-2) | Potency (WaGa) | Potency (C33A) | Potency (CAOV3) | Potency (CASKI) | Potency (Es-2) | Potency (HeLa) | Potency (Hek293T) | Potency (JEG-3) | Potency (OV90) | Potency (PA-1) | Potency (SKOV3) | Potency (Tov-21-G) | Potency (Tov112D)

O=C(CCCN1CCC(n2c(=O)[nH]c3ccccc32)CC1)c1ccc(F)cc1
active: Potency ([1]; tumour line A) 5.62 µM
inactive: Potency (MCC-13) | Potency (MCC-26) | Potency (MKL-1) | Potency (MKL-2) | Potency (UISO) | Potency (WaGa) | Potency (C33A) | Potency (Es-2) | Potency (HeLa) | Potency (Hek293T) | Potency (JEG-3) | Potency (OV90) | Potency (PA-1) | Potency (SKOV3) | Potency (Tov-21-G) | Potency (Tov112D) | activity, negative = cell killing [1, 2] -8.66%

CC(Cc1ccccc1)NCCCCl (stereo not drawn)
inactive: Potency (MCC-13) | Potency (MCC-26) | Potency (MKL-1) | Potency (UISO) | Potency (WaGa) | Potency (C33A) | Potency (CASKI) | Potency (Es-2) | Potency (HeLa) | Potency (Hek293T) | Potency (JEG-3) | Potency (OV90) | Potency (PA-1) | Potency (SKOV3) | Potency (Tov-21-G) | Potency (Tov112D)
